ULK1 inh = inhibitors of human ULK1 kinase; O75385; AlphaScreen Atg13 phosphorylation by ULK1, luminescence; inhibition, % at 5.96 µM; hit rate 1.9% among 30,000; in the data active = inhibition above about 43%
ASK1 primary = inhibitors of human ASK1 kinase. Q99683. AlphaScreen MKK6 phosphorylation by ASK1, luminescence. inhibition, % at 7.44 µM. hit rate 0.99% among 22,000. AID 1159602; in the data active = inhibition above about 35%
Of the large screens only hits and unclear results are named; the others gave an inactive call. Compounds with a hit are over-represented: about 2.5% of the library has one in this group of screens.

CN(C)[C@@H]1C(=O)C(C(N)=O)=C(O)[C@@]2(O)C(=O)C3=C(O)c4c(O)cccc4[C@@](C)(O)[C@H]3C[C@@H]12	none (no result: ASK1 primary)
COc1ccc(CCNC2CC3CCC2C3)cc1OC (stereo not drawn)	none (no result: ASK1 primary)
COc1cccc([C@H](C)NC(=O)c2cn(CCN3CCCC3)c3cc(-c4cn[nH]c4)ccc23)c1	none
CCC(=O)OC(Cc1ccccc1)(c1ccccc1)[C@H](C)CN(C)C (stereo partly drawn)	ULK1 inh 94.6 (no result: ASK1 primary)
C[C@H](N)[C@H](O)c1ccc(O)c(O)c1	ULK1 inh 71.5 (no result: ASK1 primary)
CCCn1nc(C(=O)NCc2cccc(OC)c2)c2ccc(-c3cn[nH]c3)cc21	none
O=C(c1ccc2cncc(-c3cc4ccccc4o3)c2n1)N1CCC2(CC1)OCCO2	none (no result: ASK1 primary)
CC(CC(C(N)=O)(c1ccccc1)c1ccccc1)N(C)C (stereo not drawn)	none (no result: ASK1 primary)
C[C@H](N)[C@H](O)c1ccccc1	none (no result: ASK1 primary)
CCOC(=O)C1=C(NC(=O)CC)c2ccccc2CC12CCCC2	none (no result: ASK1 primary)
CCN(CC)C(=O)N[C@H]1C=C2c3cccc4[nH]cc(c34)C[C@H]2N(C)C1	ULK1 inh 61.9 (no result: ASK1 primary)
CN(C)[C@@H]1C(=O)C(C(N)=O)=C(O)[C@@]2(O)C(=O)C3=C(O)c4c(O)ccc(Cl)c4[C@@](C)(O)C3C[C@@H]12 (stereo partly drawn)	ULK1 inh 49.2 (no result: ASK1 primary)
CC(CO)NC(=O)C1C=C2c3cccc4[nH]cc(c34)C[C@H]2N(C)C1 (stereo partly drawn)	none (no result: ASK1 primary)
CN(C)C1C(=O)C(C(N)=O)=C(O)C2(O)C(=O)C3=C(O)c4c(O)cccc4C(C)(O)C3CC12 (stereo not drawn)	ULK1 inh 71.6 (no result: ASK1 primary)
Nc1ccc([N+](=O)[O-])cc1C(=O)c1ccccc1Cl	none (no result: ASK1 primary)

Compound activity from PubChem BioAssay.
